Data taken from PubChem BioAssay.
Activity calls are given as the source filed them.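 How the source made its calls, unless noted: active means inhibition at or above 50% at 10 µM; inactive means inhibition below 50%.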

Legend:
[1] = inhibitors of TNFa-induced NFkB p65 translocation, primary screen, imaging, HUVEC, MLSMR starter and 10KST1 sets (AID 438;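 active means inhibition above 20% together with a positive visual image hit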;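 further: compound added about 3h40 before a 20 min TNFalpha stimulation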;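 on inhibition: signal is the nuclear over cytoplasmic p65 intensity ratio per well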); conditions: HUVEC TNFa-induced p65 nuclear translocation; cell count: measured here: nuclei count (cytotoxicity indicator), at 2.08 µM; inhibition: at 2 µM, stronger effect = higher value, 0% TNFa-plus-vehicle, 100% no-TNFa wells
[2] = inhibitors of mutant huntingtin aggregation, primary screen, imaging, exon1htt(103Q)mCFP cells, high-content imaging (AID 483;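 active means visual image review flags a hit and inhibition of aggregation exceeds 20%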;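 further: compound exposure lasted 3 days before fixation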;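 on nuclei count: percent of the per-plate median nuclei count of sample wells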); conditions: exon1htt(103Q)mCFP cell line, aggregate imaging, at 2 µM; inhibition of aggregation: stronger effect = higher value; nuclei count: measured here: cell count, toxicity
[3] = inhibitors of E-selectin induction by TNFa, primary screen, imaging, HUVEC, immunofluorescence, MLSMR starter and 10KST1 sets (AID 487;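 active means visually confirmed hit in the image check and inhibition above 20%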;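 on inhibition: signal is fraction of cell area covered by stained E-selectin grains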;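 on nuclei count: 100% = median nuclei count of all wells on the same plate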); conditions: HUVEC TNFalpha-induced E-selectin immunofluorescence imaging, at 2 µM; inhibition: stronger effect = higher value; nuclei count: measured here: cell number, toxicity
[4] = molecular target: Voltage-gated potassium channel subunit beta-2 (Rattus norvegicus) (UniProt P62483); assay: KvBeta enzyme negative modulators, primary screen, biochemical, NADPH fluorescence (AID 622;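 active means fluorescence slope higher than the sample average by over 3 SD, cut at about -0.22 in these data, passing the limit was not always enough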;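 further: slope of raw intensity against log time taken from 70 to 1610 s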); conditions: recombinant KvBeta, 4-cyanobenzaldehyde reduction, at 10 µM, stronger effect = higher value
Chain of Voltage-gated potassium channel subunit beta-2 (Rattus norvegicus) (P62483 whole entry, looked up): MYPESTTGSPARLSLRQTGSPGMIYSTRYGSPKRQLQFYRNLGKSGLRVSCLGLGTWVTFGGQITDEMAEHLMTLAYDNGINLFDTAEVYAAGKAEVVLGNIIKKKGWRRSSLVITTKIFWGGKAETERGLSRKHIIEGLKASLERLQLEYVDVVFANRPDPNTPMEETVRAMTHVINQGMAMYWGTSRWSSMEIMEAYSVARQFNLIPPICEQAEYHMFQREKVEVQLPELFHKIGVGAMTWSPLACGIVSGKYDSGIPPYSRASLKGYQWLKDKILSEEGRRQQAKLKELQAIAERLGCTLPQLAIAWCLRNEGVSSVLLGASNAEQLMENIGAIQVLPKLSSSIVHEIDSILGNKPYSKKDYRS

[5] = molecular target: Voltage-gated potassium channel subunit beta-2 (Rattus norvegicus) (UniProt P62483); assay: KvBeta positive modulators, primary screen, biochemical, NADPH fluorescence (AID 623;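 active means NADPH fluorescence slope more negative than the mean of all samples by about 3 SD, 99.7% confidence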;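 further: fluorescence intensity change per second fitted from 20 to 320 s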); conditions: Recombinant KvBeta, NADPH fluorescence decrease slope, 10 min; at 10 µM; stronger effect = lower value
[6] = molecular target: Alpha-2C adrenergic receptor (Homo sapiens) (UniProt P18825); assay: modulators of alpha2C/GIRK thallium flux, primary screen, cell-based, HEK293 alpha2C/GIRK1/2 (AID 624;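 active means fluorescence slope after compound addition differing from the mean of all screened samples at 99.7% confidence, in either direction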;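 further: slope of fluorescence ratio to pre-addition baseline per second over 15 to 24 s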); conditions: thallium flux BTC fluorescence, at 10 µM, actives lie on both sides
Chain of Alpha-2C adrenergic receptor (Homo sapiens) (P18825 whole entry, looked up): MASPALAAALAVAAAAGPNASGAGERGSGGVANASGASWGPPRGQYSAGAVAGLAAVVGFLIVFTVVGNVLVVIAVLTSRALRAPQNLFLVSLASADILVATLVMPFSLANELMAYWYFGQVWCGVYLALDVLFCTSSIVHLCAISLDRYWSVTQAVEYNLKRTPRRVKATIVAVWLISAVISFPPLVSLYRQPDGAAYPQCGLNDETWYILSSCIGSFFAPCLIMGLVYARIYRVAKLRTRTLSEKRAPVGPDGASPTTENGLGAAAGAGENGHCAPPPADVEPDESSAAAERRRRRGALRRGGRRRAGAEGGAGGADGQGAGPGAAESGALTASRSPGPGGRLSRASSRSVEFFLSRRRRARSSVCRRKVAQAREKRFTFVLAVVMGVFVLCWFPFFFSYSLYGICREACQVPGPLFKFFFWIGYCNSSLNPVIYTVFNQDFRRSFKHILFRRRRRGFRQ

[7] = inhibitors of Sendai virus-induced IRF3 signaling, primary screen, TLR/RLR signaling modifier project, cell-based, Sendai virus stimulus, luciferase, 10K MLSCN set (AID 602276); conditions: HEK293 RL24 IRF3 luciferase reporter, at 10 µM, stronger effect = higher value;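 further: firefly luciferase from ISG56 promoter only with Renilla not read in this screen; 0% = Sendai virus plus DMSO and 100% = medium plus DMSO without virus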
[8] = inhibitors of poly I:C-induced TLR3 signaling, primary screen, cell-based, poly I:C stimulus, luciferase, 10K MLSCN set (AID 602277;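 active means inhibition of the reporter signal at or above 50%; inactive means inhibition below 50%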); conditions: HEK293-TLR3 RL24 IRF3 luciferase reporter, at 10 µM, stronger effect = higher value

## CC(C)n1c(NCc2c[nH]c3ccccc23)nc2ccccc21
[1]
  cell count: 489
  inhibition: 1% (inactive)
[2]
  inhibition of aggregation: 20.3% (inactive)
  nuclei count: 54.6%
[3]
  inhibition: -5.1% (inactive)
  nuclei count: 86.6%
[4]
  fluorescence slope: -0.511 (inactive)
[5]
  NADPH fluorescence slope: -4.3e-05 (inactive)
[6]
  slope: 0.00272 (inactive)
[7]
  inhibition: -4.81% (inactive)
[8]
  inhibition: -0.81% (inactive)

## CC(C)N(C(=O)N1CCC(c2nc(-c3ccncc3)no2)CC1)C(C)C
[1]
  cell count: 653
  inhibition: -7.5% (inactive)
[2]
  inhibition of aggregation: 8.3% (inactive)
  nuclei count: 102%
[3]
  inhibition: -95.9% (inactive)
  nuclei count: 106%
[4]
  fluorescence slope: -0.354 (inactive)
[5]
  NADPH fluorescence slope: -3.3e-05 (inactive)
[6]
  slope: 0.00413 (inactive)
[7]
  inhibition: 0.899% (inactive)
[8]
  inhibition: -5.83% (inactive)

## c1cc(-c2nc3ccccc3o2)nc(-c2nc3ccccc3o2)c1
[1]
  cell count: 426
  inhibition: 17% (inactive)
[2]
  inhibition of aggregation: -10.7% (inactive)
  nuclei count: 82.8%
[3]
  inhibition: 9.6% (inactive)
  nuclei count: 113%
[4]
  fluorescence slope: -0.39 (inactive)
[5]
  NADPH fluorescence slope: -5.8e-05 (inactive)
[6]
  slope: 0.00362 (inactive)
[7]
  inhibition: 16.6% (inactive)
[8]
  inhibition: 30.1% (inactive)

## CC(C)Cn1c(N)c(C(=O)COC(=O)c2cc(-c3ccco3)nc3ccccc23)c(=O)n(C)c1=O
[1]
  cell count: 381
  inhibition: -2.2% (inactive)
[2]
  inhibition of aggregation: -4.3% (inactive)
  nuclei count: 100%
[3]
  inhibition: -133% (inactive)
  nuclei count: 110%
[4]
  fluorescence slope: -0.482 (inactive)
[5]
  NADPH fluorescence slope: -1.1e-05 (inactive)
[6]
  slope: 0.00566 (inactive)
[7]
  inhibition: 15.4% (inactive)
[8]
  inhibition: -3.29% (inactive)

## O=C1CCNc2cc3ccccc3cc21
[1]
  cell count: 356
  inhibition: 2.5% (inactive)
[2]
  inhibition of aggregation: 32.4% (inactive)
  nuclei count: 80.4%
[3]
  inhibition: 24.1% (inactive)
  nuclei count: 99.3%
[4]
  fluorescence slope: -0.472 (inactive)
[5]
  NADPH fluorescence slope: -0.000147 (inactive)
[6]
  slope: 0.00661 (inactive)
[7]
  inhibition: 21.5% (inactive)
[8]
  inhibition: 32.3% (inactive)

## O=C(NC1=NCCS1)NC12CC3CC(CC(C3)C1)C2
[1]
  cell count: 357
  inhibition: -3.3% (inactive)
[2]
  inhibition of aggregation: 6.6% (inactive)
  nuclei count: 96.6%
[3]
  inhibition: -52.9% (inactive)
  nuclei count: 101%
[4]
  fluorescence slope: -0.598 (inactive)
[5]
  NADPH fluorescence slope: -3.4e-05 (inactive)
[6]
  slope: 0.00362 (inactive)
[7]
  inhibition: -1.24% (inactive)
[8]
  inhibition: 12.2% (inactive)

## C=CCn1c(-c2ccccc2)c[nH]c1=S
[1]
  cell count: 544
  inhibition: -9.5% (inactive)
[2]
  inhibition of aggregation: -9.3% (inactive)
  nuclei count: 112%
[3]
  inhibition: 8.5% (inactive)
  nuclei count: 101%
[4]
  fluorescence slope: -0.61 (inactive)
[5]
  NADPH fluorescence slope: -4.2e-05 (inactive)
[6]
  slope: 0.00665 (inactive)
[7]
  inhibition: -33.4% (inactive)
[8]
  inhibition: -112% (inactive)

## COc1ccc2ccccc2c1CN1CCN(C)CC1
[1]
  cell count: 441
  inhibition: -7.1% (inactive)
[2]
  inhibition of aggregation: -14.9% (inactive)
  nuclei count: 93.7%
[3]
  inhibition: -40.6% (inactive)
  nuclei count: 123%
[4]
  fluorescence slope: -0.444 (inactive)
[5]
  NADPH fluorescence slope: -0.000107 (inactive)
[6]
  slope: 0.00594 (inactive)
[7]
  inhibition: 7.96% (inactive)
[8]
  inhibition: 27.9% (inactive)
